Measurements: PubChem BioAssay (Tox21)
Results filed as inconclusive are left out. A call without a number means that no potency is given here. Active and inactive are the calls of the source. The call rests on the fitted dose curve; in most records, active means well fitted curve in the direction sought with a large enough effect in the signal ratio in the repeat runs (not every such curve was filed as active); inconclusive means weak or mixed curves, or effect the other way; inactive means no such curve, though single readings can be large or run the other way; the % refers to the signal ratio.

What follows are molecules tested against Estrogen receptor (Homo sapiens) (UniProt P03372) (assay: qHTS assay to identify small molecule antagonists of the estrogen receptor alpha (ER-alpha) signaling pathway (AID 743069)). Conditions: HEK293 ER-alpha-UAS-bla, beta-lactamase ratio, antagonist mode; series mostly up to 69.4 µM; activity, negative = inhibition: at the top concentration.
Estrogen receptor (Homo sapiens), sequence (P03372 whole entry, looked up): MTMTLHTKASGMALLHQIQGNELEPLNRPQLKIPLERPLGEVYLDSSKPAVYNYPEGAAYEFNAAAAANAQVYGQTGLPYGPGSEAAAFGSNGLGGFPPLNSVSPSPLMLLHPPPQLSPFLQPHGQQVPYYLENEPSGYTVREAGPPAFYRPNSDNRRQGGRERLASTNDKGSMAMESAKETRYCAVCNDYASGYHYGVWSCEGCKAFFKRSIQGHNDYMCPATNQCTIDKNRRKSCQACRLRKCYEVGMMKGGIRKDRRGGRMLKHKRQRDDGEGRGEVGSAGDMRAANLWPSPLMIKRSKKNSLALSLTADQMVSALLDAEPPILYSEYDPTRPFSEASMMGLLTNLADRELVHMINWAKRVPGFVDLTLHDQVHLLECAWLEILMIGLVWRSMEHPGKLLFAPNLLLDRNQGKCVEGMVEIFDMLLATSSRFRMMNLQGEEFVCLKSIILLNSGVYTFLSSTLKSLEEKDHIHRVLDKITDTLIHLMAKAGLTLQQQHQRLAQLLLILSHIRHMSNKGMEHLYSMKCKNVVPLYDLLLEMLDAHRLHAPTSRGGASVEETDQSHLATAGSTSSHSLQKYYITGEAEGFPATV
How it was run: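 HEK293 ER-alpha-UAS-bla GripTite cells, held overnight in 2% charcoal-stripped FBS, 5,000 cells/well, preincubated 4 h, then compound plus 17beta-estradiol for 18 h at 37C. Beta-lactamase read by LiveBLAzer B/G FRET substrate, 2 h at room temperature.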
With `CNC(=O)O/N=C(\SC)C(=O)N(C)C` the Potency was “inactive”. For `CCCCC(CC)C(=O)Cl` (stereo unspecified), the Potency was “inactive”. For `O=[N+]([O-])c1ccc(Cl)c(Cl)c1`, the Potency was “inactive”. With `CNC(=O)O/N=C/C(C)(C)S(C)=O` (stereo unspecified) the Potency was “inactive”. `CNC(=O)Oc1cccc2ccccc12` was tested, and the Potency was “inactive”. In the case of `CNC(=O)O/N=C/C(C)(C)SC`, the Potency was “inactive”. For `CC(C)CCCCCCOC(=O)c1ccccc1C(=O)OCCCCCCC(C)C`, the Potency was “inactive”. For `O=C(O)CCCc1ccc(N(CCCl)CCCl)cc1`, the Potency was “inactive”. In the case of `O=C(O)Cc1ccccc1`, the Potency was “inactive”. For `OCc1ccco1`, the Potency was “inactive”. In the case of `FC(F)(F)c1ccc(Cl)cc1`, the Potency was “inactive”. For `Cc1cc(Cl)ccc1OC(C)C(=O)O` (stereo unspecified), the Potency was “inactive”. For `O=[N+]([O-])c1cc([As](=O)(O)O)ccc1O`, the Potency was “inactive”. In the case of `COP(=S)(OC)Oc1ccc(SC)c(C)c1`, the Potency was “inactive”. In the case of `CN(C)CCC#N`, the Potency was “inactive”. With `COc1nc(NC(C)C)nc(NC(C)C)n1` the Potency was “inactive”. In the case of `Cc1cccc(C)c1NC(=O)CN1CCCC1=O`, the Potency was “inactive”. With `COS(=O)(=O)OC` the Potency was “inactive”. With `CNC(=O)O/N=C/C(C)(C)S(C)(=O)=O` the Potency was “inactive”. `Sc1ccccc1` was tested, and the Potency was “inactive”. `Nc1ccc([As](=O)(O)O)cc1` was tested, and the Potency was “inactive”. In the case of `Cc1ccc(O)c(C)c1`, the “activity, negative = inhibition” value was 19.9% (inactive). In the case of `C=CC(=O)OCCCCCC(C)C`, the Potency was “inactive”. For `CCOc1ccc(N)cc1`, the Potency was “inactive”. For `C[C@H]1C(=O)O[C@@H]2CCN3CC=C(COC(=O)[C@](C)(O)[C@]1(C)O)[C@H]23`, the Potency was “inactive”. With `O=C/C=C/c1ccccc1` the Potency was “inactive”.
